Source: PubChem BioAssay (EPA / NIEHS)
Inconclusive results are not listed. The source made the active and inactive calls. Rule for the calls, unless noted: active = hit-call score of the fitted dose curve at least 0.9, where 1 is the maximum; inactive = score below 0.9.

Assays:
[1] = ATG_AP_2_CIS: Attagene CIS-FACTORIAL HepG2 Assay for human Activator Protein 2 (AP-2) (AID 2282932); conditions: HepG2 AP-2 cis-reporter, Attagene transcription factor profiling; actives raise or lower the signal
Procedure, shortened: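 HepG2, transient MRTU transfection, cis-regulated reporters; 24 h compound exposure; RNA isolated, RT-PCR, 6-FAM labelling, HpaI digest, CE fluorescence. DMSO = negative control/baseline, bidirectional fit.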

[2] = ATG_BRE_CIS: Attagene CIS-FACTORIAL HepG2 Assay for human Bone Morphogenetic Protein (BMP) Response Element (BRE) (AID 2282933); conditions: HepG2 BMP response element reporter, Attagene transcription factor profiling; actives raise or lower the signal
Procedure, shortened: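 Transient MRTU transfection of human HepG2 liver cells; 24 h compound treatment; total RNA isolated, reverse-transcribed, PCR-amplified, 6-FAM labelled, HpaI-cut, capillary electrophoresis. DMSO = negative control/baseline, bidirectional fit.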

[3] = ATG_EGR_CIS: Attagene CIS-FACTORIAL HepG2 Assay for human Early Growth Response 1 (EGR1) (AID 2282938); conditions: HepG2 Attagene CIS-FACTORIAL EGR reporter mRNA; actives raise or lower the signal
Procedure, shortened: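 Endpoint derived by bidirectional fitting versus DMSO vehicle. Method: cis-promoter reporter units transfected into HepG2, 24 h dosing, RNA isolation, RT-PCR with 6-FAM primer extension and HpaI digestion, then capillary electrophoresis fluorescence detection.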

[4] = ATG_MRE_CIS: Attagene CIS-FACTORIAL HepG2 Assay for human Metal Responsive Element (MRE) (AID 2282954); conditions: HepG2 MRE cis-reporter transcription, Attagene multiplex; actives raise or lower the signal
Procedure, shortened: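 Transient MRTU transfection of HepG2 (FuGene 6); 24 h dosing; total RNA → oligo(dT) RT, PCR, 6-FAM primer extension, HpaI cut, CE. Bidirectional fit vs DMSO.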

[5] = ATG_RORE_CIS: Attagene CIS-FACTORIAL HepG2 Assay for human RAR-related Orphan Receptor Element (RORE) (AID 2282959); conditions: HepG2 Attagene cis-factorial RORE reporter, mRNA; actives raise or lower the signal
Procedure, shortened: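 Transiently transfected HepG2 reporter cells were treated 24 h. Reporter transcripts were detected by RT-PCR and capillary electrophoresis, with bidirectional fitting against DMSO.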

[6] = ATG_TA_CIS: Attagene CIS-FACTORIAL HepG2 Assay for human TA Basal Promoter (AID 2282964); conditions: HepG2 Attagene CIS-factorial TA basal promoter reporter; actives raise or lower the signal
Procedure, shortened: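 Read-out: fluorescent reporter-transcript fragments resolved by capillary electrophoresis after RT-PCR and HpaI digestion. Source: HepG2 cells carrying transiently transfected multi-reporter cis constructs, treated 24 h. Endpoint fitted bidirectionally relative to DMSO.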

[7] = ATG_M_19_TRANS: Attagene TRANS-FACTORIAL HepG2 Assay for M19 Transcription Factor (Internal Marker) (AID 2282974; active = hit-call score of the fitted dose curve at least 0.9, where 1 is the maximum); conditions: HepG2 Attagene TRANS-FACTORIAL M19 internal marker reporter
Procedure, shortened: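 Using RT-PCR and capillary electrophoresis, reporter mRNA from transiently transfected human HepG2 cells was quantified following 24 h exposure; activity was fitted in the positive direction against DMSO.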

[8] = ATG_M_32_TRANS: Attagene TRANS-FACTORIAL HepG2 Assay for M32 Transcription Factor (Internal Marker) (AID 2282984; active = hit-call score of the fitted dose curve at least 0.9, where 1 is the maximum); conditions: HepG2 Attagene TRANS M32 internal marker reporter
Procedure, shortened: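 Measures reporter mRNA induction in human HepG2 liver cells after 24 h chemical treatment. Transcripts from transiently transfected GAL4-UAS reporter units are amplified, fluorescently labelled and sized by capillary electrophoresis; gain of signal relative to DMSO.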

[9] = ATG_NFI_CIS: Attagene CIS-FACTORIAL HepG2 Assay for human Nuclear Factor I (NFI) (AID 2282989); conditions: HepG2 cis-regulatory reporter, NFI response element transcription; actives raise or lower the signal
Procedure, shortened: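 Transient MRTU transfection of HepG2 → 24 h chemical dosing → total RNA, oligo(dT) RT → PCR, 6-FAM primer extension, HpaI cut → capillary electrophoresis. Endpoint fitted bidirectionally relative to DMSO.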

[10] = ATG_NRF2_ARE_CIS: Attagene CIS-FACTORIAL HepG2 Assay for human Nuclear Factor Erythroid 2 Related Factor 2 (NFR2) response to Antioxidant Response Elements (ARE) (AID 2282992); conditions: HepG2 Attagene ARE/NRF2 reporter, transcription factor activity; actives raise or lower the signal;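 for AC50: reporter mRNA level measured by RT-PCR and capillary electrophoresis fluorescence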
Procedure, shortened: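 HepG2 cells transiently transfected with multiplexed cis-regulated reporter transcription units measure endogenous transcription factor activity. Reporter mRNA at 24 h is quantified by RT-PCR, fluorescent labelling and capillary electrophoresis, with bidirectional fitting relative to DMSO.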

[11] = molecular target: human Peroxisome Proliferator-activated Receptor alpha (PPARa), PPARA (gene 5465) (UniProt Q07869); assay: ATG_PPARa_TRANS: Attagene TRANS-FACTORIAL HepG2 Assay for human Peroxisome Proliferator-activated Receptor alpha (PPARa) (AID 2283001; active = hit-call score of the fitted dose curve at least 0.9, where 1 is the maximum;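 for AC50: potency for gain of reporter signal over DMSO so agonist or activator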)
Sequence of human Peroxisome Proliferator-activated Receptor alpha (PPARa), PPARA (gene 5465) (Q07869 whole entry, looked up, the tested form may be a part): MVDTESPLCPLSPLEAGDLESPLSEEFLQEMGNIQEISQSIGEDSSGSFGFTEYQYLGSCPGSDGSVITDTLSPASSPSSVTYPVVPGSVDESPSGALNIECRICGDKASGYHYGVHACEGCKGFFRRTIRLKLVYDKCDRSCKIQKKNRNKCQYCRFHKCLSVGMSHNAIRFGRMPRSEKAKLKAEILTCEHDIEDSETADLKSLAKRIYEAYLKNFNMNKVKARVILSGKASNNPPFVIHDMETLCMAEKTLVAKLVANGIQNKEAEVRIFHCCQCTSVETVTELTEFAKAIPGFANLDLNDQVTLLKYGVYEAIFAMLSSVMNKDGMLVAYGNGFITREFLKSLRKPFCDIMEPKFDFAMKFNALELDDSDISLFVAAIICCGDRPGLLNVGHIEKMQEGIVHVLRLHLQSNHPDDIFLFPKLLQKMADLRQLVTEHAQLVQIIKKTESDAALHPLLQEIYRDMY
Procedure, shortened: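 Read-out is fluorescence of reporter cDNA fragments resolved by capillary electrophoresis after RT-PCR. Human HepG2 liver cells carried transfected PPARa-Gal4 chimera and GAL4-UAS reporter units, treated 24 h; activity scored as increase over DMSO.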

[12] = molecular target: Retinoic acid receptor alpha (Homo sapiens) (UniProt P10276); assay: ATG_DR5_RAR_CIS: Attagene CIS-FACTORIAL HepG2 Assay for human Retinoic Acid Receptor Alpha (RARE), DR5 submotif (AID 2282934); conditions: HepG2 Attagene cis-factorial RARE DR5 reporter, mRNA; actives raise or lower the signal;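 for AC50: reporter responds to endogenous RAR alpha beta and gamma in HepG2 not RARA alone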
Sequence of Retinoic acid receptor alpha (Homo sapiens) (P10276 whole entry, looked up): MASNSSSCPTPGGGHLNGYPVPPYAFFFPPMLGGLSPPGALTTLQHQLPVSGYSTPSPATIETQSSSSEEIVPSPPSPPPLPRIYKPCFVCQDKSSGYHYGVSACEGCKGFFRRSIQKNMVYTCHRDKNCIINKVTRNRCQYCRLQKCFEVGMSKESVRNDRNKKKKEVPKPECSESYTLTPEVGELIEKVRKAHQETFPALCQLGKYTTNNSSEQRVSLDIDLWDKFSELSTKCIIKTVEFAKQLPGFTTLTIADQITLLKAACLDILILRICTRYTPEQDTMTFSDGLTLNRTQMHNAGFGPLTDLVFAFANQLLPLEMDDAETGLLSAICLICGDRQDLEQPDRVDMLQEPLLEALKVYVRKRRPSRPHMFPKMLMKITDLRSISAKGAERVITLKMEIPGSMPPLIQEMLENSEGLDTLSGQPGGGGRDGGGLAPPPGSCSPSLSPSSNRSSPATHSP
Procedure, shortened: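 HepG2, transient cis-reporter transfection, 24 h exposure. mRNA readout: RT-PCR, FAM label, HpaI cut, capillary electrophoresis. DMSO baseline, gain/loss fitting.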

[13] = molecular target: X-box-binding protein 1 (Homo sapiens) (UniProt P17861); assay: ATG_Xbp1_CIS: Attagene CIS-FACTORIAL HepG2 Assay for human X-box Binding Protein 1 (XBP1) (AID 2282972); conditions: HepG2 XBP1 cis-element reporter, Attagene multiplex; actives raise or lower the signal
Sequence of X-box-binding protein 1 (Homo sapiens) (P17861 whole entry, looked up): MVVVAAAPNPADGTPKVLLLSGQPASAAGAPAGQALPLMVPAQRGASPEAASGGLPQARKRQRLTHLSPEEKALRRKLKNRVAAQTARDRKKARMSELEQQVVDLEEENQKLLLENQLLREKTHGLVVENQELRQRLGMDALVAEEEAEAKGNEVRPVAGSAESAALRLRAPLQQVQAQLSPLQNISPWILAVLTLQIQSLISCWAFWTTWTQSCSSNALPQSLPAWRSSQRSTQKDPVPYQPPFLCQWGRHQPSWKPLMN
Procedure, shortened: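 HepG2 cells transiently transfected with cis-regulated multiple reporter transcription units; endogenous transcription factor activity measured 24 hours after chemical dosing. Reporter mRNA quantified by RT-PCR, 6-FAM primer extension, HpaI digestion and capillary electrophoresis; bidirectional fitting versus DMSO.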

[14] = molecular target: Hepatocyte nuclear factor 4-alpha (Homo sapiens) (UniProt P41235); assay: ATG_HNF4a_TRANS: Attagene TRANS-FACTORIAL HepG2 Assay for human Hepatocyte Nuclear Factor 4 alpha (HNF4a) (AID 2282982; active = hit-call score of the fitted dose curve at least 0.9, where 1 is the maximum); conditions: HepG2 HNF4a transactivation reporter, mRNA readout
Sequence of Hepatocyte nuclear factor 4-alpha (Homo sapiens) (P41235 whole entry, looked up, the tested form may be a part): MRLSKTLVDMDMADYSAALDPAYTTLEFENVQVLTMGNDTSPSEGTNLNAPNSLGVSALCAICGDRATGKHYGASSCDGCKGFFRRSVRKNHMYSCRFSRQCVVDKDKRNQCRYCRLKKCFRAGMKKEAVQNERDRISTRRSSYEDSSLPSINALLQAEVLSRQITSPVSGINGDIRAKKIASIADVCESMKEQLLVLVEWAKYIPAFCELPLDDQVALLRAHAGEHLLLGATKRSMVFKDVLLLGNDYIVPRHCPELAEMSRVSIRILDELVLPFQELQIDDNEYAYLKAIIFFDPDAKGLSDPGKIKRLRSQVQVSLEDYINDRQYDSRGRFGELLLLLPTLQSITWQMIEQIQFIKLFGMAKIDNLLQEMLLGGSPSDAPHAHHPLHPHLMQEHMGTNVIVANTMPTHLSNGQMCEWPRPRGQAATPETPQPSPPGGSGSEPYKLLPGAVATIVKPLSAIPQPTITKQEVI
Procedure, shortened: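 Readout is fluorescent reporter-transcript fragments resolved by capillary electrophoresis after RT-PCR from HepG2 cells dosed for 24 h. Cells carried transfected GAL4-UAS reporter constructs measuring exogenous NR-GAL4 chimera activity; DMSO served as baseline.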

[15] = ATG_M_06_TRANS: Attagene TRANS-FACTORIAL HepG2 Assay for M06 Transcription Factor (Internal Marker) (AID 2282983; active = hit-call score of the fitted dose curve at least 0.9, where 1 is the maximum;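 note: reporter transcript level by RT-PCR then capillary electrophoresis fluorescence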); conditions: HepG2 Attagene TRANS M06 internal marker reporter
Procedure, shortened: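 After a 24 h chemical treatment of transfected HepG2, RNA underwent DNase I treatment, reverse transcription and reporter-specific PCR; labelled, HpaI-digested products were sized by capillary electrophoresis. Signal increase relative to DMSO defined activity.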

[16] = ATG_NF_kB_CIS: Attagene CIS-FACTORIAL HepG2 Assay for human Nuclear Factor Kappa B (NF-kB) (AID 2282991); conditions: HepG2 Attagene cis-factorial NF-kB reporter mRNA; actives raise or lower the signal
Procedure, shortened: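 Endpoint from a 52-component multiplexed HepG2 reporter panel: cis-regulated transcription units transiently transfected, 24 h dosing, reporter mRNA quantified by RT-PCR and capillary electrophoresis, scored as increase or decrease against DMSO.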

[17] = molecular target: Hypoxia-inducible factor 1-alpha (Homo sapiens) (UniProt Q16665); assay: ATG_HIF1a_CIS: Attagene CIS-FACTORIAL HepG2 Assay for human Hypoxia Inducible Factor 1 (HIF1A) (AID 2282951); conditions: HepG2 Attagene cis-factorial HIF1a reporter transcription; actives raise or lower the signal
Sequence of Hypoxia-inducible factor 1-alpha (Homo sapiens) (Q16665 whole entry, looked up): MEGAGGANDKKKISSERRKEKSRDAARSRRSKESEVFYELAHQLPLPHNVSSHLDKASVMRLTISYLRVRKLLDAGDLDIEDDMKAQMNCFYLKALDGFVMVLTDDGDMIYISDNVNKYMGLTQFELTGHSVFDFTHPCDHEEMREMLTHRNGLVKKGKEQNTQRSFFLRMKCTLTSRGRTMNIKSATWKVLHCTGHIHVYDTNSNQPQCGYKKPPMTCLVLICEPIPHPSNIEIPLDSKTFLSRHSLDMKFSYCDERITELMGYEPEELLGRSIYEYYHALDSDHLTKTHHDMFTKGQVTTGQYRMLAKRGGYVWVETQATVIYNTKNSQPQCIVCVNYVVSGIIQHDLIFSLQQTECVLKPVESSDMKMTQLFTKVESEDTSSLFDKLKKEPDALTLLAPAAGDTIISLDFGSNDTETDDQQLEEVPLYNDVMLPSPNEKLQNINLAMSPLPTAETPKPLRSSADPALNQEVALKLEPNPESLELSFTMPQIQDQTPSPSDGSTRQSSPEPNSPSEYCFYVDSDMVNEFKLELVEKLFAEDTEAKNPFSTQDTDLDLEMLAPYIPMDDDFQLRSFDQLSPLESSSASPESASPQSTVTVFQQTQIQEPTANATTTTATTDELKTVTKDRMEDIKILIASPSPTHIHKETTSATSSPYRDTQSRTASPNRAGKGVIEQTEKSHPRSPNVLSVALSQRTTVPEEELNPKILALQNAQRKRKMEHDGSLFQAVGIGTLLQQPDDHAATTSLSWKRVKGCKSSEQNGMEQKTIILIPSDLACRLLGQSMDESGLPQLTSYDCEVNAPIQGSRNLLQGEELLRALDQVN
Procedure, shortened: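 Dosed 24 h, transfected HepG2 cells yielded total RNA whose reporter transcripts were RT-PCR-amplified and sized by capillary electrophoresis using fluorescent labelling; DMSO defined baseline, with gain and loss of signal both fitted.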

[18] = molecular target: human Retinoid X Receptor beta (RXRb), RXRB (gene 6257) (UniProt P28702); assay: ATG_RXRb_TRANS: Attagene TRANS-FACTORIAL HepG2 Assay for human Retinoid X Receptor beta (RXRb) (AID 2283013; active = hit-call score of the fitted dose curve at least 0.9, where 1 is the maximum)
Sequence of human Retinoid X Receptor beta (RXRb), RXRB (gene 6257) (P28702 whole entry, looked up, the tested form may be a part): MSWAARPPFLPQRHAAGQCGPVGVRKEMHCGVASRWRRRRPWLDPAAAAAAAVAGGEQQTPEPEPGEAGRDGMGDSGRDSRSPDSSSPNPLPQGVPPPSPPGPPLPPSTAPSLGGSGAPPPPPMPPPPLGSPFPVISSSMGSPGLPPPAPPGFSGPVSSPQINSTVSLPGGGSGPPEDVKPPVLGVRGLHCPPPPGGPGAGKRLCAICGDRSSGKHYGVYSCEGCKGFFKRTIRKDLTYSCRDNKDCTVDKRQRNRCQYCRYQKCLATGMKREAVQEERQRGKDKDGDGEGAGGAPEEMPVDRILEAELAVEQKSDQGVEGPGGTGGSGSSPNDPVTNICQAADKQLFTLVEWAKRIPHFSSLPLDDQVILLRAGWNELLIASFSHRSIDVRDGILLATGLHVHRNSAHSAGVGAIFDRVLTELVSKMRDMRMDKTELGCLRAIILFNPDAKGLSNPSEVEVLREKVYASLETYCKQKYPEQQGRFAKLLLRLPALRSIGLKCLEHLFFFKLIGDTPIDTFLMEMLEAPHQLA
Procedure, shortened: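 Transfect HepG2 with GAL4-UAS multi-reporter constructs (chimeric NR-Gal4, TRANS format); dose compound 24 h; isolate RNA, RT-PCR, FAM primer extension, HpaI digest; quantify by capillary electrophoresis; positive direction vs DMSO.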

[19] = ATG_PBREM_CIS: Attagene CIS-FACTORIAL HepG2 Assay for human Phenobarbital-responsive Enhancer Module (PBREM) (AID 2282955); conditions: HepG2 PBREM cis-reporter, Attagene multiplexed transcription; actives raise or lower the signal
Procedure, shortened: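 Transfected liver-derived HepG2 cells exposed 24 h; PBREM reporter transcript quantified via RT-PCR and capillary electrophoresis, with activity in either direction referenced to DMSO.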

[20] = molecular target: human Thyroid Receptor alpha (THRa1), THRA (gene 7067) (UniProt P10827); assay: ATG_THRa1_TRANS: Attagene TRANS-FACTORIAL HepG2 Assay for human Thyroid Receptor alpha (THRa1) (AID 2283014; active = hit-call score of the fitted dose curve at least 0.9, where 1 is the maximum)
Sequence of human Thyroid Receptor alpha (THRa1), THRA (gene 7067) (P10827 whole entry, looked up, the tested form may be a part): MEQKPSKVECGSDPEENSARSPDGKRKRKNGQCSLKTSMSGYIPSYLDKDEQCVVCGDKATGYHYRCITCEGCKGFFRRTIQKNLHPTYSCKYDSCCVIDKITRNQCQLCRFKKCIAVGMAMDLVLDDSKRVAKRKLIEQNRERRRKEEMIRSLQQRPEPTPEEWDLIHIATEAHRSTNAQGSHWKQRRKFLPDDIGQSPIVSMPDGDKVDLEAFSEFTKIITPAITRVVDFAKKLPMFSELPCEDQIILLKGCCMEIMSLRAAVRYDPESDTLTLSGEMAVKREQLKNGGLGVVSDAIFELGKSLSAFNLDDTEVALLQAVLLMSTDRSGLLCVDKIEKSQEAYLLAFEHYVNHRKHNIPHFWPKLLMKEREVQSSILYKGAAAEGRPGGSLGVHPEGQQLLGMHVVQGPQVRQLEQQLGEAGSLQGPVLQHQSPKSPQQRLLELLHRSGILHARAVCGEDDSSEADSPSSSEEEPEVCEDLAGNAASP
Procedure, shortened: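 Transient HepG2 transfection, NR-Gal4 chimera driving GAL4-UAS reporters; 24 h compound exposure; total RNA, oligo(dT) RT, PCR, fluorescent primer extension, capillary electrophoresis. Upward direction vs DMSO control.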

Measured: AC50

CCOC(=O)c1ccccc1
inactive: [1] | [2] | [3] | [4] | [5] | [6] | [7] | [8] | [9] | [10] | [11]

CC(=O)OC(C)(C)Cc1ccccc1
inactive: [12] | [5] | [6] | [13] | [7] | [14] | [15] | [16] | [11]

CCCCC(CC)COC(=O)CS (stereo unspecified)
not listed: [5] | [6] | [14] | [15] | [19] | [20]
inactive: all other assays above

Nc1nnc(-c2ccc([N+](=O)[O-])o2)o1
active: [10] 20.8 µM
not listed: [5] | [6] | [8] | [13] | [15] | [17] | [20]
inactive: all other assays above

O=C1NC(=O)C2CC=CCC12 (stereo unspecified)
inactive: [1] | [2] | [12] | [3] | [17] | [19] | [5] | [6] | [13] | [14] | [15]

CCCCCCCCCCCCCCCCCC[N+](C)(C)C
inactive: [3] | [5] | [13] | [15]
active: [12] 42.5 µM | [4] 40.1 µM | [19] 45.4 µM | [14] 37.3 µM | [8] 16.2 µM | [16] 3.31 µM | [10] 4.81 µM | [11] 40.9 µM

COc1ccc2ccccc2c1
not listed: [3] | [9] | [10] | [12] | [14] | [16] | [17] | [19]
inactive: all other assays above

CCCCCCCCCCCCCC
not listed: [1] | [4] | [11] | [12] | [14] | [20]
inactive: all other assays above
